# Measurements published in PubChem BioAssay AID485358 (National Center for Advancing Translational Sciences (NCATS), 2010).
# Among all 340,000 compounds or so, about 1,800 (0.53%) were called active. What follows is part of a selection rich in actives, with near analogues and random picks from the rest. Values without a mark were called inactive.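 The calls were made as follows: active = activation over 3 SD above normal in the single-dose calcium agonist read (cut at about 30% in these data); inactive = the rest.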
# Target: D(2) dopamine receptor (Homo sapiens) (UniProt P14416)
# Sequence (P14416 whole entry, looked up): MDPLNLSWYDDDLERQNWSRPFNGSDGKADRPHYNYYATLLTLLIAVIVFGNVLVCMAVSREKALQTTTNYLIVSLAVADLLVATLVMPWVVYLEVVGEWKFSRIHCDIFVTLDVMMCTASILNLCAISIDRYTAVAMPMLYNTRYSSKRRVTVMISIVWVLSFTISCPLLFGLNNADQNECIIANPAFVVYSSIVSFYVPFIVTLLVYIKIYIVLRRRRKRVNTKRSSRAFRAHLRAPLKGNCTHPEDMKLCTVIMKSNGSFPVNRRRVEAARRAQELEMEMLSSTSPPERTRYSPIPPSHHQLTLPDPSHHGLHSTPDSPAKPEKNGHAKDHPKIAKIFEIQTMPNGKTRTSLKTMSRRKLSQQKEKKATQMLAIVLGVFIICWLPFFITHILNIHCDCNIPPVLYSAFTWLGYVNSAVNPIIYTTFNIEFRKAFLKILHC
# Assay: HTS Assay for Allosteric Agonists of the Human D2 Dopamine Receptor: Primary Screen for Agonists; also: 0% is about no effect
# Conditions: HEK293 T-REx D2 cells, calcium flux agonist mode; at 2 µM; hits give high values
# Summary of the method: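 Tetracycline-induced HEK293 T-REx cells with force-coupled D2 receptor, plated overnight at 30 C, loaded with no-wash calcium dye. After a 10 s baseline, compound was pin-added and calcium flux read kinetically for 180 s; calcium rises flagged agonists.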
row,SMILES,activation
1,Clc1ccc(CN2CCCCCC2)cc1Cl,0.701%
2,COc1cc(NC(=O)c2nc3ccccc3nc2C)cc(OC)c1OC,0.0893%
3,Cc1c(Cl)cccc1-c1ccc(CNCCCSc2nnnn2C)o1,0.946%
4,COc1cc(NC(=O)c2nn(-c3ccc(C)cc3)c(=O)c3c2c2ccccc2n3C)cc(OC)c1OC,-0.5%
5,O=C(CSc1n[nH]c(=O)n1-c1ccccc1)Nc1ccccc1C(F)(F)F,0.222%
6,Cc1ccccc1NC(=O)c1cc2c([nH]c1=O)CC(C)(C)CC2=O,0.0984%
7,COc1cc2[nH]c(=S)n(CCN3CCCCC3C)c(=O)c2cc1OC (stereo not given),1.14%
8,COc1ccccc1CN1CCC(CNC(=O)c2cnn(-c3cccc(Cl)c3)c2C2CCN(C(=O)OC(C)(C)C)CC2)CC1,1.52%
9,CCOC(=O)N1CCN(CCC(=O)Nc2ccccc2)CC1,0.607%
10,O=C(Cn1cc(SCc2ccccc2)c2ccccc21)N1CCCCC1,0.397%
11,CCOC(=O)c1c(NC(C)=O)c2c3c(sc2n1Cc1c(C)cc(C)cc1C)CCCC3,0.0213%
12,Cc1ccc(OCC(O)CN2CCN(CC(O)COc3ccc(C)cc3Cl)CC2)c(Cl)c1 (stereo not given),0.53%
13,CCSc1nnc2c(n1)OC(c1ccc(OCC(=O)O)cc1)Nc1ccccc1-2 (stereo not given),-0.918%
14,OC(COCC1COc2ccccc2O1)CN1CCN(c2ccc(F)cc2)CC1 (stereo not given),8.89%
15,CCc1ccc(CN(Cc2ccco2)C(=O)c2ccccc2Cl)cc1,0.564%
16,Cc1n[nH]c(C)c1S(=O)(=O)N1CCCC(C(=O)NCC2COc3ccccc3O2)C1 (stereo not given),57.1% (active)
17,O=c1cc(CCl)nc2scc(-c3ccccc3)n12,39.4% (active)
18,CCc1cc2c(cc3c(=O)n(CC(=O)NCCc4ccc(OC)c(OC)c4)ncn32)s1,-0.234%
19,O=CN1CCN(C(=O)c2ccc(Br)o2)CC1,0.34%
20,CCCCCC(=O)NC(=S)NNC(=O)c1ccc([N+](=O)[O-])cc1,2.53%
21,O=C(O)/C=C/c1ccc(S(=O)(=O)N2CCCCCC2)cc1,19.8%
22,CCOc1ccc(CNC(=O)c2ccc(CS(=O)c3ccccc3)o2)cc1 (stereo not given),-0.363%
23,CCn1c(=O)c(=O)n(CC)c2cc(N3CCCCC3)c(NC(=O)c3ccc(Cl)cc3)cc21,-0.0698%
24,COc1cccc(NC(=O)N2CCN(C(=O)c3nsc4ccccc34)CC2)c1,-0.159%

row,SMILES,activation
1,CC1=CC2=NC(=O)/C(=C/c3coc4ccccc4c3=O)C(=N)N2O1,49.9% (active)
2,CCN(CC)c1ccc(NC(=O)Cn2nc3c(cc2=O)CCCC3)c(C)c1,-1.68%
3,COc1ccc(OC)c2sc(N3CCN(C(=O)C4COc5ccccc5O4)CC3)nc12 (stereo not given),-0.0345%
4,O=C(OCc1nc2ccccc2[nH]1)C1CCCCC1,41.5% (active)
5,CN(C)c1ccc(/C=C2\NC(=S)N(Cc3ccccc3)C2=O)cc1,45.9% (active)
6,CCN(C(=O)Cn1c(=O)nc(-c2ccccc2)c2cc(Cl)ccc21)c1cccc(C)c1,6.7%
7,CCc1ccc(CN(Cc2ccco2)C(=O)COc2ccc(Cl)c(C)c2)cc1,3.85%
8,CC(C)c1ccc(OCC(O)CN2CCN(c3ccccn3)CC2)cc1 (stereo not given),66.2% (active)
9,O=C(CNS(=O)(=O)c1ccccc1)N1CCN(C(=O)c2ccco2)CC1,0.7%
10,Cc1ccccc1Nc1nc(N)nc(CN2CCN(c3ccccn3)CC2)n1,38.5% (active)
11,O=C(CCC1CCCN(C(=O)Cc2ccc(F)cc2)C1)N1CCN(c2ccccn2)CC1 (stereo not given),0.424%
12,COc1ccc(NC(=O)CN2CCCN(Cc3ccccc3)S2(=O)=O)cc1,-1.11%
13,COc1ccccc1C(=O)Nc1c(C(=O)N(C)Cc2ccccc2)sc2nc(C)c(Cl)c(C)c12,0.563%
14,COc1ccc(CNC(=O)CSCc2nc(-c3ccccc3F)oc2C)cc1,-0.228%
15,COc1ccc(NC(=O)C2CCN(c3ccc(Sc4ccc(C)cc4)nn3)CC2)c(OC)c1,-0.0405%
16,CC(C)c1ccc(OCC(O)Cn2cnc3ccccc32)cc1 (stereo not given),1.03%
17,Cc1cc(=O)c2cc(C(=O)Nc3cccc(C)c3C)ccc2[nH]1,1.06%
18,O=C1N(Cc2ccccc2)c2ccc(Cl)cc2C1(O)c1c[nH]c2ccccc12 (stereo not given),0.529%
19,CCN1CCCC1CNC(=O)c1cc2c(=O)n(C)c3ccccc3c2n1C (stereo not given),1.59%
20,N#C/C(=C/c1ccc(N2CCCCC2)o1)C(=O)NCCc1c[nH]c2ccccc12,38.7% (active)
21,Cc1ccc2[nH]c(=O)c(CN3CCCCC3)c(-c3ccccc3)c2c1,16.6%
22,Cc1ccc(CNC(=O)c2cccc3c2C(=O)c2ccc(N4CCC(C)CC4)cc2S3(=O)=O)cc1,32% (active)
23,O=C(c1c(Cl)cccc1Cl)N1CCN(c2cccc3[nH]ccc23)CC1,41.5% (active)
24,O=C(c1ccco1)N1CCN(CCOc2ccccc2)CC1,74.5% (active)

row,SMILES,activation
1,Cc1ccc(C)c(N2CCN(Cc3nnc(-c4ccccc4)o3)CC2)c1,0.463%
2,CCOc1cc2[nH]c(=S)n(CCCN3CCCC3=O)c(=O)c2cc1OCC,-1.56%
3,CC(=O)Nc1ccc(OCC(O)CN2CCN(c3ccccc3Cl)CC2)cc1 (stereo not given),71.6% (active)
4,CCCCCCc1cc2cc(-c3nnc(-c4ccccc4)o3)c(=O)oc2cc1O,32.4% (active)
5,CC(Sc1oc(-c2ccco2)nc1S(=O)(=O)c1ccc(Br)cc1)c1ccccc1 (stereo not given),0.011%
6,COc1ccc(CCNC(=O)C(=O)NCC(c2ccco2)S(=O)(=O)c2cccs2)cc1OC (stereo not given),0.136%
7,CCC1(c2ccccc2)NC(=O)N(CC(=O)c2ccc3c(c2)OCO3)C1=O (stereo not given),0.171%
8,COc1cccc(CNC(=O)c2cc(=O)[nH]c3ccc(S(=O)(=O)N4CCCCC4)cc23)c1,0.436%
9,CS(=O)(=O)N1CCN(CC(=O)NC2CCCC2)CC1,-0.0909%
10,Cc1ccccc1Nc1nc(N)nc(CSc2ccccc2)n1,0.151%
11,COc1ccc(-c2cn3nc(N4CCC(C(=O)Nc5cccc(C)c5C)CC4)sc3n2)cc1,1.52%
12,COc1ccccc1CNC(=O)CCn1c(=O)c2ccccc2n(CC(=O)Nc2ccc(Br)cc2F)c1=O,-0.617%
13,C=Cc1ccc(Cn2c(C(=O)OC)cc3sc(C)cc32)cc1,0.446%
14,O=C(Oc1cccc(O)c1)C1CCCCC1,0.57%
15,COc1ccc(CNC(=O)CS(=O)Cc2nc(-c3cccc(C)c3)oc2C)cc1 (stereo not given),-0.737%
16,Nc1c(C(=O)c2cccs2)sc2nsc(SCCN3CCCCC3)c12,52.2% (active)
17,COc1cc(OC)c(NC(=O)Cc2ccc(-n3c(C)nc4cccnc43)cc2)cc1Cl,-0.621%
18,COc1ccc(CCNC(=O)c2cc(=O)c3c(C)cc(C)cc3o2)cc1OC,-0.676%
19,COC(=O)c1ccc(Cn2c(SCC(=O)N(C)c3ccccc3)nc3ccccc32)cc1,0.816%
20,CCN(CC)c1ccc(NC(=O)CN2CCN(c3ccccn3)CC2)cc1,26.5%
21,COc1ccccc1Cc1nc2ccccc2nc1SCC(=O)N1CCCc2ccccc21,1.06%
22,Cc1c(CN2CC[C@@H](N3CCN(c4ccccn4)CC3)[C@H](O)C2)[nH]c2ccc(F)cc12,76.9% (active)
